# Source: PubChem BioAssay (NCATS)
# Records with an inconclusive call do not appear. Unmarked numbers belong to inactive results. Activity calls are given as the source filed them. Calls follow the shape of the dose curve; as a rule, active = well fitted inhibition curve with a large enough effect; inconclusive = small, poorly fitted or top-dose-only effect; inactive = no such curve, though single readings can be large or run the other way.
# Test system: Zika virus NS2B-NS3 protease (linked construct)
# Assay: Primary screen NINDS Rhodamine qHTS for Zika virus inhibitors (AID 1347160); also: nearly all actives have a fitted effect of over 55% in size
# Settings: purified NS2B-NS3 protease, Rhodamine110 substrate fluorescence; series mostly up to 57.1 µM; activity change, negative = inhibition: at the top concentration
# Text: Avindra Nath, Ph.D., National Institute of Neurological Disorders and Stroke (NINDS), Bethesda, MD
# Radhakrishnan Padmanabhan, Ph.D., Georgetown University (GU), Washington D.C.
# Zika Virus causes congenital defects, including microcephaly and is associated with Guillain-Barre syndrome, eningoencephalitis and myelitis in infected adult. […] Using a target-based approach, we hope to establish a screening paradigm to uncover novel, cell-active NS2B-NS3 protease (Zika Virus) specific inhibitors from NCATS' collection of small molecules using qHTS.
# Four assay panel was created to identify potential Zika Virus inhibitors. Namely, (1) GU unlinked NS2B-NS3 AMC tagged protease qHTS, (2) GU unlinked NS2B-NS3 Rhodamine tagged protease qHTS, (3) NINDS linked NS2B-NS3 AMC tagged protease qHTS, (4) NINDS linked NS2B-NS3 Rhodamine tagged protease qHTS. Active compounds were re-acquired and re-screened to confirm inhibition. Inhibitors were further screened against various confirmatory and counterscreens in dose response format.
# Early Translation Branch (ETB)
# National Center for Advancing Translational Sciences (NCATS), Rockville, MD
# National Institute of Health (NIH), Bethesda, Maryland
# For the linked assay, Nath lab (NINDS) provided the purified linked NS2B-NS3 protease which is consists of hydrophilic domain of NS2B linked to the NS3 protease domain by a flexible (-[…]-) linker. Control compound aprotinin is obtained from Thermo Scientific (#78432; Waltham, Massachusetts). Rhodamine110 substrate ([N-Cbz]-Nle-Lys-Arg-Arg-Rhod110-Arg-Arg-Lys-Nle-[N-Cbz]) was purchased from either Genscript or Bachem.
# 1536-well Protease (Rhodamine110 Substrate) Assay:
# Briefly, 3 microL of enzyme (25 nM final concentration), in assay buffer (10 mM Tris-HCl pH 8.0 with 0.01% Tween 20) were dispensed into a 1,536-well solid-bottom black plate (Greiner Bio One, Monroe, NC). Twenty-three nL of compounds (final concentration range 7.28 nM to 114 microM) or control Aprotinin (final concentration range 3.47 nM to 114 microM) were transferred via Wako Pin-tool (Wako Automation, Richmond, VA). Samples were incubated (room temperature, protected from light) for 15 minutes followed by a 1 microL Rhodamine110 substrate addition (1.5 microM final concentration). Plates were then immediately read on a ViewLux High-throughput CCD imager (PerkinElmer, Waltham, MA) equipped with FITC fluorescence optics (480(20) nm excitation, 540(25) nm emission), then incubated (room temperature, protected from light) for 15 minutes (~15% conversion). The change in fluorescence intensity over the 15-minute reaction period was normalized against no-inhibitor and no-enzyme controls and the resulting percent inhibition data were fitted to a 4-parameter Hill equation. Aprotinin was used as intraplate control.
# % is scaled to controls: 0 for no effect and ±100 for the full control effect.
SMILES,"activity change, negative = inhibition",outcome,Potency
Cc1c(N2C(=O)c3ccc(C(=O)O)cc3C2=O)c(=O)n(-c2ccccc2)n1C,40.5%,–,–
C[C@]12CCC(=O)C=C1[C@@H](O)C[C@@H]1[C@@H]2[C@@H](O)C[C@@]2(C)[C@H]1CC[C@]2(O)C(=O)CO,18.7%,–,–
CC(C)=CCC[C@](C)(O[C@@H]1O[C@H](CO[C@@H]2OC[C@@H](O)[C@H](O)[C@H]2O)[C@@H](O)[C@H](O)[C@H]1O)[C@H]1CC[C@]2(C)[C@@H]1[C@H](O)C[C@@H]1[C@@]3(C)CC[C@H](O[C@@H]4O[C@H](CO)[C@@H](O)[C@H](O)[C@H]4O[C@@H]4O[C@H](CO)[C@@H](O)[C@H](O)[C@H]4O)C(C)(C)[C@@H]3CC[C@]12C,15.8% [at 33.1 µM],–,–
CCC[C@@H]1C[C@@H](C(=O)N[C@@H]([C@H]2O[C@H](SC)[C@H](OP(=O)(O)O)[C@@H](O)[C@H]2O)[C@H](C)Cl)N(C)C1,6.83% [at 33.1 µM],–,–
CC1(C)CC[C@]2(C(=O)O)CC[C@]3(C)C(=CCC4[C@@]5(C)C[C@@H](O)[C@H](O)C(C)(C)C5CC[C@]43C)[C@@H]2[C@@H]1O (stereo not given in full),–,inactive [at 33.1 µM],–
COC(=O)c1cc(CN2CCN(C(=N)N)CC2)cc(C(=O)N2CCN(C(=O)c3ccc(C(=N)N)cc3)CC2)c1,67.3%,–,–
C[C@H]1CN(C[C@H](Cc2ccccc2)C(=O)NCC(=O)O)CC[C@@]1(C)c1cccc(O)c1,–,inactive,–
CCCC1=CC2=C(CO1)C(=O)C(C)(OC(=O)c1c(C)cc(OC)cc1O)C(O)C2 (stereo not given),-21.5% [at 33.1 µM],–,–
C=CC(C)(C)C1(CC2NC(=O)C3CCCN3C2=O)C(=O)Nc2cc3c(cc21)C=CC(C)(C)O3 (stereo not given),6.12% [at 33.1 µM],–,–
CCNC(=O)[C@@H]1CCCN1C(=O)[C@H](CCCN=C(N)N)NC(=O)[C@H](CC(C)C)NC(=O)[C@@H](C)NC(=O)[C@H](Cc1ccc(O)cc1)NC(=O)[C@H](CO)NC(=O)[C@H](Cc1c[nH]c2ccccc12)NC(=O)[C@H](Cc1cnc[nH]1)NC(=O)[C@@H]1CCC(=O)N1,16% [at 33.1 µM],–,–
CNC(=O)Nc1ccc(OC)c(NC(=O)NC(=O)c2cc(F)c(F)cc2Cl)c1,17.3%,–,–
CCCn1cnc2c(NCc3ccccc3)nc(N[C@H](CC)CO)nc21,17.2%,–,–
C[C@@H]1C(=O)O[C@H]2CC34[C@H]5C[C@@H](C(C)(C)C)C36[C@@H](OC(=O)[C@@H]6O)OC4(C(=O)O5)[C@]21O (stereo not given in full),–,inactive,–
COc1ccc(/C=C/C(=O)O[C@@H]2[C@@H](O)[C@H](C)O[C@@H](OC3C4C=COC(O[C@@H]5O[C@H](CO)[C@@H](O)[C@H](O)[C@H]5O)C4C4(CO)OC34)[C@@H]2O)cc1OC (stereo not given in full),3.88% [at 15.1 µM],–,–
COC(=O)[C@]12C(=O)C(C)=C(O)[C@@]1(C)C(C)=CC1[C@@]34CC[C@@H](OC(C)=O)C(C)(C)C3[C@H](C[C@]12C)OC4=O (stereo not given in full),19.6% [at 33.1 µM],–,–
COc1cc(C(=O)OC[C@H]2O[C@H](O[C@@]3(CO)O[C@@H](CO)[C@H](O)[C@H]3O)[C@H](O)[C@@H](O)[C@@H]2O)ccc1O,23.6% [at 33.1 µM],–,–
CC(CO[C@@H]1O[C@H](COC(=O)/C=C/c2ccc(O)c(O)c2)[C@@H](O)[C@H](O)[C@H]1O)C1(O)COC(=O)C1 (stereo not given in full),-6.65% [at 33.1 µM],–,–
COC(=O)[C@@H]1C2CC3c4[nH]c5ccccc5c4CCN3CC2CC[C@@H]1O (stereo not given in full),24.5%,–,–
CNC(=O)O[C@H]1COc2ccc(N3CCN(C4COC4)CC3)cc2[C@@H]1NC(=O)c1ccc(F)cc1,34.1%,–,–
C[C@H]1[C@H](C)CC[C@]2(C(=O)O)CC[C@]3(C(=O)O)C(=CCC4[C@@]5(C)CC[C@H](O[C@@H]6O[C@H](C)[C@@H](O)[C@H](O)[C@H]6O)C(C)(C)C5CC[C@]43C)[C@H]12 (stereo not given in full),4.64% [at 15.1 µM],–,–

SMILES,"activity change, negative = inhibition",outcome,Potency
COc1ccc(C(=O)O[C@H]2CC(C)=CC[C@@]3(C)[C@@H](OC(C)=O)C[C@@](O)(C(C)C)[C@H]23)cc1,-21.4% [at 33.1 µM],–,–
COc1ccc(C)c2sc(NC(=O)c3ccncc3)nc12,16.4%,–,–
C/C(=C/CCC(CO)C1CCC2(C)C3CCC4C(C)(C)C(OC5OC(CO)C(O)C(O)C5O)CC(O)C45CC35CCC12C)COC1OC(CO)C(O)C(O)C1O (stereo not given),30.6% [at 15.1 µM],–,–
CC1CCC2C(C(=O)O)=CC3C(O)C(C)(C)CC123 (stereo not given),-12.3%,–,–
COc1cc([C@@H]2Oc3c(OC)cc(CCCO)cc3[C@@H]2CO[C@@H]2O[C@H](CO)[C@@H](O)[C@H](O)[C@H]2O)ccc1O,–,inactive [at 33.1 µM],–
CCN[C@@H]1C[C@H](N)[C@@H](O[C@H]2OC(CN)=CC[C@H]2N)[C@H](O)[C@H]1O[C@H]1OC[C@](C)(O)[C@H](NC)[C@H]1O,–,–,inactive
CCn1nnnc1NCc1ccc(C(C)C)cc1,5.97%,–,–
Nc1nc(CC(=O)Nc2ccc(CCNCC(O)c3ccccc3)cc2)cs1 (stereo not given),30.9%,–,–
CC1=CC2(O)/C=C/C(C)(O)CC(O)/C=C/C(=O)OC23C(=O)NC(CC(C)C)C3C1C (stereo not given),11.9% [at 33.1 µM],–,–
CC1=CC(=O)C2C(C)(C)CCCC2(C)C12CCC1(COC(=O)C1)O2 (stereo not given),-13.2% [at 33.1 µM],–,–
CC1OC(OC2C(CO)OC(OCC3OC(OC(=O)C45CCC(C)(C)CC4C4=CCC6C7(C)CCC(OC8OC(C(=O)O)C(O)C(OC9OC(CO)C(O)C(O)C9O)C8O)C(C)(C)C7CCC6(C)C4(C)CC5)C(O)C(O)C3O)C(O)C2O)C(O)C(O)C1O (stereo not given),9.74% [at 10.7 µM],–,–
COc1ccc([C@@H]2N[C@H](C(=O)O)Cc3c2[nH]c2ccccc32)cc1CN1CCN(c2ccccc2F)CC1,24.9%,–,–
CC1CCC2C(C)(C)C(O)CCC2(C)C12Cc1c(O)cc3c(c1O2)CN(C(CCC(N)=O)C(=O)O)C3=O (stereo not given),4.29% [at 33.1 µM],–,–
CC1CCCC2OC2C(=O)c2c(O)cc(O)cc2CC(=O)O1 (stereo not given),–,inactive,–
C[C@@H]1C(=O)O[C@H]2CC34[C@H]5C[C@@H](C(C)(C)C)C36[C@@H](OC(=O)[C@@H]6O)O[C@@]4(C(=O)O5)[C@]21O (stereo not given in full),33.8% [at 33.1 µM],–,–
CCN(c1cc(C#CCN2CCOCC2)cc(C(=O)NCc2c(C)cc(C)[nH]c2=O)c1C)C1CCC(N(C)CCOC)CC1 (stereo not given),4.39% [at 33.1 µM],–,–
OC[C@H]1O[C@@H](Oc2cc(O)cc(/C=C/c3ccc(O)cc3)c2)[C@H](O)[C@@H](O)[C@@H]1O,–,inactive,–
C/C=C1\[C@H](O[C@@H]2O[C@H](CO)[C@@H](O)[C@H](O)[C@H]2O)OC=C(C(=O)OC)[C@H]1CC(=O)OC,15.7% [at 33.1 µM],–,–
CC(=O)N[C@H]1[C@H](O[C@H]2CC[C@@]3(C)C(CC[C@]4(C)C3CC=C3C5CC(C)(C)CC[C@]5(C(=O)O)[C@H](O[C@@H]5O[C@H](CO)[C@@H](O)[C@H](O)[C@H]5O)C[C@]34C)C2(C)C)O[C@H](CO[C@@H]2OC[C@H](O)[C@H](O)[C@H]2O[C@@H]2OC[C@@H](O)[C@H](O)[C@H]2O)[C@@H](O)[C@@H]1O (stereo not given in full),-1.46% [at 15.1 µM],–,–
C=C[C@H]1[C@H](O[C@@H]2O[C@H](CO)[C@@H](O)[C@H](O)[C@H]2O)OC=C(C(=O)OC)[C@H]1C[C@@H]1N[C@H](C(=O)O)Cc2c1[nH]c1ccccc21,-10.8% [at 33.1 µM],–,–
